Where “and” joins values, the source holds several entries; their conditions need not be identical. Equal values may be shown once. Unmarked numbers belong to inactive results. Results filed as inconclusive are left out. Calls of active or inactive are those of the source. Unless noted, calls follow the shape of the full dose curve.
Assays:
[1] = biological target: Cytochrome P450 1A2 (Homo sapiens) (UniProt P05177); assay: p450-cyp1a2 (AID 410); also: potency is read from the fitted curve at half-maximal effect;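 as to activity change, negative = inhibition: -100% = full effect of reference inhibitor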
How it was run: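 O-Demethylation of luciferin 6' methyl ether by human CYP1A2 is monitored as luciferase luminescence. Substrate sits at Km (100uM); enzyme is 20nM. Values are scaled to 57 uM furafylline as maximal inhibition.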

[2] = Stat Signaling Pathway (AID 446; active = well fitted curve in either direction with a large enough effect, not every such curve was filed as active;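 also: ME-180 cervical cancer cells given 40 pM IL-6 alongside compound; SIE-controlled beta-lactamase reporter measured as 460/530 nm FRET emission ratio; % is scaled to controls: 0 for no effect and ±100 for the full control effect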)
How it was run: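 Normalization used AC90 stimulation (300 pM IL-6) and AC90 inhibition (125 nM pan-JAK inhibitor at 40 pM IL-6). The underlying signal is SIE-driven beta-lactamase in ME-180 cells after 5 h IL-6 exposure with compound.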

[3] = NFAT Signaling Pathway (AID 444; active = well fitted curve in either direction with a large enough effect, not every such curve was filed as active;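 also: carbachol stimulus at about its EC50 of 1 µM final; % is scaled to controls: 0 for no effect and ±100 for the full control effect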); details: Jurkat NFAT-bla M1, carbachol, beta-lactamase ratio, 5 h; at 17.2 µM (top of the series) unless noted
How it was run: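 Jurkat cells carrying an NFAT-driven β-lactamase reporter and co-transfected muscarinic M1 receptor were treated with compound plus carbachol (1 uM final, an EC50 level) for 5 h at 37 °C. CCF4 loading followed for 1 h at RT; 460/530 nm ratio gave %activity.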

[4] = Cell Viability - BJ (AID 421); details: BJ fibroblast viability, qHTS;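 also: potency is read from the fitted curve at half-maximal effect; cells exposed to compound for 40 hours at 37 °C before readout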
How it was run: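 Normal human BJ foreskin fibroblasts, 1500/well in complete medium, treated 40 hr at 37 °C. Cellular ATP by CellTiter-Glo luminescence; normalized to DMSO and 100 uM tamoxifen, AC50 from Hill fit.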

[5] = Cell Viability - Jurkat (AID 426;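 active = dose-dependent loss of cell ATP signal giving a full or clear fitted curve, ranked by lower potency value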; also: potency is read from the fitted curve at half-maximal effect); details: qHTS
How it was run: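 Cells of the human T-cell leukemia line Jurkat (E6-1) are seeded at 5000 per well, treated with compound across a concentration range for 40 hours at 37 °C, then lysed with CellTiter-Glo; luminescence reports ATP.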

[6] = Cell Viability - Hek293 (AID 427;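 active = compounds whose dose-response curve shows a full or clear partial loss of cell viability, called from curve shape rather than a numeric limit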;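 also: potency is read from the fitted curve at half-maximal effect; cells exposed to compound for 40 hours at 37 °C before reading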); details: qHTS
How it was run: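 HEK293 cells in complete medium were exposed to compound for 40 hr at 37 °C, then cellular ATP was read by CellTiter-Glo luminescence. Data were normalized to DMSO (basal) and 100 uM tamoxifen (100% inhibition), and AC50 came from Hill fits.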

[7] = Cell Viability - HepG2 (AID 433); details: qHTS;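 also: potency is read from the fitted curve at half-maximal effect; potency for ATP loss meaning cytotoxicity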
How it was run: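 Read-out is luciferase-based quantitation of cellular ATP as a measure of viable HepG2 cells after 40 h treatment at 37 °C. Signal decrease is scaled between DMSO-only and 100 uM tamoxifen controls, with AC50 fitted by the Hill equation.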

[8] = Cell Viability - MRC5 (AID 434); details: MRC5 lung fibroblast viability, qHTS;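 also: potency is read from the fitted curve at half-maximal effect; potency reflects cytotoxicity seen as loss of intracellular ATP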
How it was run: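 Decrease in intracellular ATP, quantified by luciferase light output, reflects compound toxicity toward MRC5 cells exposed for 40 hr in complete culture medium. Concentration-response curves, scaled between DMSO and 100 uM tamoxifen, gave AC50 values.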

[9] = Cell Viability - SK-N-SH (AID 435); details: SK-N-SH neuroblastoma cell viability qHTS;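 also: potency is read from the fitted curve at half-maximal effect; compound exposure lasted 40 h at 37 °C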
How it was run: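 Luminescent ATP signal served as the viability read-out after 40 hours of compound treatment of human neuroblastoma SK-N-SH cells. Concentration-response data, scaled between DMSO and 100 uM tamoxifen, gave AC50 values by standard Hill modeling.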

[10] = biological target: Lysosomal acid glucosylceramidase (Homo sapiens) (UniProt P04062); assay: Glucocerebrosidase-p2 (AID 348; in the data active = potency below about 10 µM; also: potency is read from the fitted curve at half-maximal effect); details: purified GBA, blue fluorogenic substrate, 40 min
How it was run: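 Normal human glucocerebrosidase (0.2 nM) with blue fluorogenic substrate (80 uM final) in citrate/phosphate pH 5.9 with 10mM sodium taurocholate, 0.01% tween-20; 40 min RT, NaOH/glycine stop; fluorescence Ex 365/Em 440; AC50 from a titration from 0.6 nM upwards.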

Chain of Cytochrome P450 1A2 (Homo sapiens) (P05177 whole entry, looked up): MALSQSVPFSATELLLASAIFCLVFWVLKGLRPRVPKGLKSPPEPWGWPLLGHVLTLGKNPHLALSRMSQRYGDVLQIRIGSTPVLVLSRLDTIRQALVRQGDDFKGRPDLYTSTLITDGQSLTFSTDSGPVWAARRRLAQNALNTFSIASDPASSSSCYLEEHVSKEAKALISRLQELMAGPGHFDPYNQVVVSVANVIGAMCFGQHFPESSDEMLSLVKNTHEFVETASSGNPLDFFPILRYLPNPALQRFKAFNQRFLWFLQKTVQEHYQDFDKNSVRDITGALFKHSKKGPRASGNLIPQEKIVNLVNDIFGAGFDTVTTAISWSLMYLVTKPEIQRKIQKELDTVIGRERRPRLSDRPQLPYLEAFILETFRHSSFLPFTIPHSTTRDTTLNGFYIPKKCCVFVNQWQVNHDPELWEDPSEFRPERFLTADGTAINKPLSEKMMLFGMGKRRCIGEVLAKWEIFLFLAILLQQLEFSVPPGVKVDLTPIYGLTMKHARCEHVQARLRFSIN
Chain of Lysosomal acid glucosylceramidase (Homo sapiens) (P04062 whole entry, looked up): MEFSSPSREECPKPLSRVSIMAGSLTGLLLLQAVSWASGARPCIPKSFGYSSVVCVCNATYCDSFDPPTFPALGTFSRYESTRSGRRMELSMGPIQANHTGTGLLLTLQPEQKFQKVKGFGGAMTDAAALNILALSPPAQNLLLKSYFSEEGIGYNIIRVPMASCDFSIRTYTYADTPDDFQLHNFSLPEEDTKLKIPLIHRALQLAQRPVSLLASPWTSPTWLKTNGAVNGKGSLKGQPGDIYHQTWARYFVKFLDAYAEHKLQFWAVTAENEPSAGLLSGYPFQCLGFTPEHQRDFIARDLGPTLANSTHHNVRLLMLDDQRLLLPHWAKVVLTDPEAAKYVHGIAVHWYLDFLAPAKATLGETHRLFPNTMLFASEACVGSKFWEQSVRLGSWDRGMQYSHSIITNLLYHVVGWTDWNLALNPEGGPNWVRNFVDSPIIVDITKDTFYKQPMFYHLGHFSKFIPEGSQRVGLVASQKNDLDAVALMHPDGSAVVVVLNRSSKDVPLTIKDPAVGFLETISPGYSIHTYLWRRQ

For `CN1CCc2c(c3ccccc3n2Cc2ccccc2)C1`, the Potency [1] was 5.01 µM (active) and the outcome [2] was “inactive”.

For `CC(=O)N=c1sc(S(N)(=O)=O)nn1C`, the Potency [1] was “inactive”, the activity change, negative = inhibition [3] was 0.015% and 12.3% and the outcome [2] was “inactive”.

With `CCOC(C)OCC` the Potency [4] was > 92 µM, the Potency [5] was > 92 µM and the Potency [6] was > 92 µM. The Potency [7] was > 92 µM, the Potency [8] was > 92 µM and the Potency [9] was > 92 µM.

In the case of `O=P(O)(O)OP(=O)(O)O`, the Potency [10] is reported as > 11.4 µM, the activity change, negative = inhibition [3] is reported as 3.99% [at 7.69 µM] and the outcome [2] is reported as “inactive”.

For `c1ccc2ccccc2c1`, the Potency [4] was > 92 µM, the Potency [5] was > 92 µM and the Potency [6] was > 92 µM. The Potency [7] was > 92 µM, the Potency [8] was > 92 µM and the Potency [9] was > 92 µM.

For `Cc1ncc[nH]1`, the Potency [4] was > 92 µM, the Potency [5] was > 92 µM and the Potency [6] was > 92 µM. For the same compound, the Potency [7] was > 92 µM, the Potency [8] was > 92 µM and the Potency [9] was > 92 µM.

With `C[C@H](CCC(=O)O)[C@H]1CC[C@H]2[C@@H]3[C@H](O)C[C@@H]4C[C@H](O)CC[C@]4(C)[C@H]3C[C@H](O)[C@]12C` the Potency [4] was > 92 µM, the Potency [5] was > 92 µM and the Potency [6] was > 92 µM. For the same compound, the Potency [7] was > 92 µM, the Potency [8] was > 92 µM and the Potency [9] was > 92 µM.

For `NCCN`, the Potency [4] was > 92 µM, the Potency [5] was > 92 µM and the Potency [6] was > 92 µM. The Potency [7] was > 92 µM, the Potency [8] was > 92 µM and the Potency [9] was > 92 µM.

With `C[C@H]1O[C@@H](O[C@H]2[C@@H](O)C[C@H](O[C@H]3[C@@H](O)C[C@H](O[C@H]4CC[C@@]5(C)[C@H](CC[C@@H]6[C@@H]5C[C@@H](O)[C@]5(C)[C@@H](C7=CC(=O)OC7)CC[C@]65O)C4)O[C@@H]3C)O[C@@H]2C)C[C@H](O)[C@@H]1O` the Potency [4] was 0.00125 µM (active), the Potency [5] was 0.00438 µM (active) and the Potency [6] was 0.0128 µM (active). The Potency [7] was 0.0159 µM (active), the Potency [8] was > 92 µM and the Potency [9] was 0.0073 µM (active).

For `NC(N)=O`, the Potency [4] was > 92 µM, the Potency [5] was > 92 µM and the Potency [6] was > 92 µM. For the same compound, the Potency [7] was > 92 µM, the Potency [8] was > 92 µM and the Potency [9] was > 92 µM.

In the case of `CCCCC(=O)O[C@H]1CC[C@H]2[C@@H]3CCc4cc(O)ccc4[C@H]3CC[C@]12C`, the outcome [2] is reported as “inactive”.

For `Cc1cccc(C)c1NC(=O)C1CCCCN1C` (stereo not drawn), the activity change, negative = inhibition [3] was -26% and the outcome [2] was “inactive”.

With `Cc1ncc(C[n+]2csc(CCO)c2C)c(N)n1` the activity change, negative = inhibition [3] was -0.747% and the outcome [2] was “inactive”.

In the case of `N[C@H](CC(=O)O)C(=O)O`, the activity change, negative = inhibition [3] is reported as 13.7% [at 38 µM] and the outcome [2] is reported as “inactive”.

In the case of `CN(CCO)CC(O)Cn1cnc2c1c(=O)n(C)c(=O)n2C` (stereo not drawn) (tested in a mixture with another compound), the activity change, negative = inhibition [3] is reported as -24.9% and the outcome [2] is reported as “inactive”.

In the case of `Oc1ccc(/C=C/c2cc(O)cc(O)c2)cc1`, the Potency [4] is reported as > 92 µM, the Potency [5] is reported as > 92 µM and the Potency [6] is reported as 52.8 µM. For the same compound, the Potency [7] was > 92 µM, the Potency [8] was > 92 µM and the Potency [9] was > 92 µM. For the same compound, the outcome [2] was “inactive”.

With `CCCCO` the Potency [4] was > 92 µM, the Potency [5] was > 92 µM and the Potency [6] was > 92 µM. The Potency [7] was > 92 µM, the Potency [8] was > 92 µM and the Potency [9] was > 92 µM.

In the case of `OC[C@H]1O[C@@H]2O[C@H]3[C@H](O)[C@@H](O)[C@@H](O[C@H]4[C@H](O)[C@@H](O)[C@@H](O[C@H]5[C@H](O)[C@@H](O)[C@@H](O[C@H]6[C@H](O)[C@@H](O)[C@@H](O[C@H]7[C@H](O)[C@@H](O)[C@@H](O[C@H]1[C@H](O)[C@H]2O)O[C@@H]7CO)O[C@@H]6CO)O[C@@H]5CO)O[C@@H]4CO)O[C@@H]3CO`, the Potency [4] is reported as > 92 µM, the Potency [5] is reported as > 92 µM and the Potency [6] is reported as > 92 µM. For the same compound, the Potency [7] was > 92 µM, the Potency [8] was > 92 µM and the Potency [9] was > 92 µM.

For `C=C1C(CCl)(CCl)C2(Cl)C(Cl)C(Cl)C1(Cl)C2(Cl)Cl` (stereo not drawn), the Potency [5] was 31 µM (active), the Potency [6] was 48.2 µM (active) and the Potency [7] was > 92 µM. For the same compound, the Potency [8] was > 92 µM and the Potency [9] was 50 µM (active).

For `CC1=CC(=O)NS(=O)(=O)O1`, the Potency [4] was > 92 µM, the Potency [5] was > 92 µM and the Potency [6] was > 92 µM. For the same compound, the Potency [7] was > 92 µM, the Potency [8] was > 92 µM and the Potency [9] was > 92 µM.

With `C/C=C/C=C/C(=O)O` the Potency [4] was > 92 µM, the Potency [5] was > 92 µM and the Potency [6] was > 92 µM. For the same compound, the Potency [7] was > 92 µM, the Potency [8] was > 92 µM and the Potency [9] was > 92 µM.

With `CC1(C)S[C@@H]2[C@H](NC(=O)C3(N)CCCCC3)C(=O)N2[C@H]1C(=O)O` the activity change, negative = inhibition [3] was -19.8% and the outcome [2] was “inactive”.

For `Oc1cccc(O)c1O`, the Potency [7] was > 92 µM and the Potency [8] was > 92 µM.

With `Cn1nnnc1SCC1=C(C(=O)O)N2C(=O)[C@@H](NC(=O)[C@H](O)c3ccccc3)[C@H]2SC1` the activity change, negative = inhibition [3] was 5.92% and the outcome [2] was “inactive”.

With `CC(=O)Oc1cccc2c1C(=O)c1c(OC(C)=O)cc(C(=O)O)cc1C2=O` the activity change, negative = inhibition [3] was -21.4% and the outcome [2] was “inactive”.

Source: PubChem BioAssay (NCATS)
